Of roughly 6,500 targets only a part is listed; those with a hit were picked by preference. About 2% of all pairs of compound and target were hits. A number with no mark means an inactive call.
Each target was assayed with COC(=O)C#Cc1ccccc1 [methyl 3-phenylpropiolate] (assay: log2 ratio of iodoacetamide-alkyne labeling of the cysteine site, DMSO over compound (competition); higher = stronger covalent engagement of the cysteine by the compound, active = 1 or more). Conditions: 500 µM; treatment time 1 h; system: HEK293T cell lysate.
Summary of the method: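 HEK293T lysate at 2 mg/mL was treated with vehicle or electrophile (500 µM) for 1 h at ambient temperature, then labelled with iodoacetamide alkyne (1 h), clicked to sCIP-TMT reagents, pooled, digested with trypsin overnight at 37 °C, enriched on streptavidin and eluted with acid. Peptides were analysed by Orbitrap Eclipse LC-MS/MS with FAIMS and quantified in FragPipe, using duplicate channels and three replicates, with cysteines quantified in only one replicate excluded. The log2 competition ratio for each cysteine is the mean control-channel reporter intensity divided by the mean compound-channel reporter intensity.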
UniProt P51991, sequence (P51991 whole entry, looked up): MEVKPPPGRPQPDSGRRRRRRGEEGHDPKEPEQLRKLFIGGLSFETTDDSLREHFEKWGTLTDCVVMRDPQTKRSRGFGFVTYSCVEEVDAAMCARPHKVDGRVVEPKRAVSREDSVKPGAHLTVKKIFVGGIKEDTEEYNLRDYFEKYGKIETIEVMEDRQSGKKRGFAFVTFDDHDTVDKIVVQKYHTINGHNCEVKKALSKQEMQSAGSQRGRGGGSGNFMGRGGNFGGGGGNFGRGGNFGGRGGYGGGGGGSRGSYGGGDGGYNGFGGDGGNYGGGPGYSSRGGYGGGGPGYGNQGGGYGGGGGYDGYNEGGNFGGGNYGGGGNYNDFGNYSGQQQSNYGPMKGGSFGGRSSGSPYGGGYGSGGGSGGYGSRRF
UniProt P31939, sequence (P31939 whole entry, looked up): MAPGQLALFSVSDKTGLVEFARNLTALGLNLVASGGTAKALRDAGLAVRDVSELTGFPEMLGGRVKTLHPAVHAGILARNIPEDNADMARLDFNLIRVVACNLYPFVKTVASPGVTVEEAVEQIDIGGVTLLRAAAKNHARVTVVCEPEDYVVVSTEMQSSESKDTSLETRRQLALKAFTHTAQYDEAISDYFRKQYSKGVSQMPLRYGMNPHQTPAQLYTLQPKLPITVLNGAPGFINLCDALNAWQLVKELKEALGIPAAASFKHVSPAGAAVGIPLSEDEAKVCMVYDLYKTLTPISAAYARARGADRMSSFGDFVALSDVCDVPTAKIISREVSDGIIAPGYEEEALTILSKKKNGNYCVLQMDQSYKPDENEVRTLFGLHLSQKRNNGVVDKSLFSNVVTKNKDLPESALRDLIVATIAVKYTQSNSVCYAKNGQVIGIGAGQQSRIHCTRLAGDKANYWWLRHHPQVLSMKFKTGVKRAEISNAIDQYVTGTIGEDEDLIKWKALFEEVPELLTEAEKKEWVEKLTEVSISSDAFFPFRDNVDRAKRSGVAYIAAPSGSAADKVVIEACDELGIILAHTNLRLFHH
UniProt P13995, sequence (P13995 whole entry, looked up): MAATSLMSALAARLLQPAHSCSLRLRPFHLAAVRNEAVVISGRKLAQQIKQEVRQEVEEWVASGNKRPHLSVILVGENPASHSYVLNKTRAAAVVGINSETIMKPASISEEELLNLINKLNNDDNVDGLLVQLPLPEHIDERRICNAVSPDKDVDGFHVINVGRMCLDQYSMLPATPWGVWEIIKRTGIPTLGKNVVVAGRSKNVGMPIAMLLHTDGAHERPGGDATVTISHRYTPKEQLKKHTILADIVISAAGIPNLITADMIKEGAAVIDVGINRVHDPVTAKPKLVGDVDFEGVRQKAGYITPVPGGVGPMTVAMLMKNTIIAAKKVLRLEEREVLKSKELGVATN
UniProt P22087, sequence (P22087 whole entry, looked up): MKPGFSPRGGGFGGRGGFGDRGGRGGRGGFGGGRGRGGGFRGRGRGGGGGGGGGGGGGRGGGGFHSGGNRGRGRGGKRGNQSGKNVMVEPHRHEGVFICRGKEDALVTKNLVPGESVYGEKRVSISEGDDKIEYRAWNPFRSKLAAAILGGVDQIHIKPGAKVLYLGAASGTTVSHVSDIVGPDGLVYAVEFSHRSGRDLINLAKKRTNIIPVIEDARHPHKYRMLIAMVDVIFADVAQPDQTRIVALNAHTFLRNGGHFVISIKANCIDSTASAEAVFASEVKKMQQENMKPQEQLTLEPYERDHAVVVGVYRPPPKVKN
UniProt P35579, sequence (P35579 whole entry, looked up): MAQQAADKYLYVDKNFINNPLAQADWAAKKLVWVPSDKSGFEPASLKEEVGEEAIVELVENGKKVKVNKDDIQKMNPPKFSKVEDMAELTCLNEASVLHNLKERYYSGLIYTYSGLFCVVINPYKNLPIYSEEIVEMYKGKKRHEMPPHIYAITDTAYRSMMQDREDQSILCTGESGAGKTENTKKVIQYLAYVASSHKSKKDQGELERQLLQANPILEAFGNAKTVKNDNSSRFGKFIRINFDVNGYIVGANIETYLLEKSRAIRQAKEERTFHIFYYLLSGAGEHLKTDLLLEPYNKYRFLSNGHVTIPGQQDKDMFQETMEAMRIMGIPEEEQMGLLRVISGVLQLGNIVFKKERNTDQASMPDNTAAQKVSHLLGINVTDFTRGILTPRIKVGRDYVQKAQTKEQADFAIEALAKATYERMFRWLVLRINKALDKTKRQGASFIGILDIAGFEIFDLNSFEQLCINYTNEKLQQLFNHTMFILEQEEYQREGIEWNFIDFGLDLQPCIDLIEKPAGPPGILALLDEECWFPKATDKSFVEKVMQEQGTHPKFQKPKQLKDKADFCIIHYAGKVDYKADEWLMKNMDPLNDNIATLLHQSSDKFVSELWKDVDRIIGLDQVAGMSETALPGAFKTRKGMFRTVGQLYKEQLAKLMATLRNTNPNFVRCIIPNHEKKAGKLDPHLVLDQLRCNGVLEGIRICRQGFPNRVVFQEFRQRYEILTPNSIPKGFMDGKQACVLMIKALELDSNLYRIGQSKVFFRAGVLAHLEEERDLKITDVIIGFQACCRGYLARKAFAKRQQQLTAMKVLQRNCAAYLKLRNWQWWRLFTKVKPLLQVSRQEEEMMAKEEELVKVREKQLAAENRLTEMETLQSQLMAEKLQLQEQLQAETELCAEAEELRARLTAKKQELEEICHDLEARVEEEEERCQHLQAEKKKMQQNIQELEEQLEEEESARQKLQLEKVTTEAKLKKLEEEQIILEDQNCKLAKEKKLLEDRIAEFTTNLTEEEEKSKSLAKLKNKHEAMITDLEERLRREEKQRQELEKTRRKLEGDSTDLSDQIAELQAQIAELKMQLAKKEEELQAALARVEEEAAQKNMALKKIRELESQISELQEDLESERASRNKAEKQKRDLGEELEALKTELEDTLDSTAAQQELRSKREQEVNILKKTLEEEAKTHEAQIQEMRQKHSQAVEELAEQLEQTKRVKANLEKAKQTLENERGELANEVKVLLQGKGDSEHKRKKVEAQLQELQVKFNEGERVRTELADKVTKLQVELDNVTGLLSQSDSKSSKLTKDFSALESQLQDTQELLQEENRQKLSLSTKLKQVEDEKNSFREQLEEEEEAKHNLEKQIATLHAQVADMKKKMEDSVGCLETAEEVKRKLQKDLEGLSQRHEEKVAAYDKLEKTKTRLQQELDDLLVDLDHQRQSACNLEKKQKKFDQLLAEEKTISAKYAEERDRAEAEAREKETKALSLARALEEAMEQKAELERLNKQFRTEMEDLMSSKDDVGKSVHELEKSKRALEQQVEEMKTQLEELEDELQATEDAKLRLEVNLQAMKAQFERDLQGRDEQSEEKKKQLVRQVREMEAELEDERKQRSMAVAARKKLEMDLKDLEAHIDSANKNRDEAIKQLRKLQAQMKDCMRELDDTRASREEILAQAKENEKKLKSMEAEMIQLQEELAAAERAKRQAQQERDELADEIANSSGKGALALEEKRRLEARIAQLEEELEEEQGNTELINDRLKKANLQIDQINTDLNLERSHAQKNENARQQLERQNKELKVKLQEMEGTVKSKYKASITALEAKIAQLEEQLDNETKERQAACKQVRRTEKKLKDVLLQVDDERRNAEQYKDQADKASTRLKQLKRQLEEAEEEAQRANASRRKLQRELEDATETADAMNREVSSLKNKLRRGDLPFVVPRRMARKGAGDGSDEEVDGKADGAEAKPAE
UniProt P33981, sequence (P33981 whole entry, looked up): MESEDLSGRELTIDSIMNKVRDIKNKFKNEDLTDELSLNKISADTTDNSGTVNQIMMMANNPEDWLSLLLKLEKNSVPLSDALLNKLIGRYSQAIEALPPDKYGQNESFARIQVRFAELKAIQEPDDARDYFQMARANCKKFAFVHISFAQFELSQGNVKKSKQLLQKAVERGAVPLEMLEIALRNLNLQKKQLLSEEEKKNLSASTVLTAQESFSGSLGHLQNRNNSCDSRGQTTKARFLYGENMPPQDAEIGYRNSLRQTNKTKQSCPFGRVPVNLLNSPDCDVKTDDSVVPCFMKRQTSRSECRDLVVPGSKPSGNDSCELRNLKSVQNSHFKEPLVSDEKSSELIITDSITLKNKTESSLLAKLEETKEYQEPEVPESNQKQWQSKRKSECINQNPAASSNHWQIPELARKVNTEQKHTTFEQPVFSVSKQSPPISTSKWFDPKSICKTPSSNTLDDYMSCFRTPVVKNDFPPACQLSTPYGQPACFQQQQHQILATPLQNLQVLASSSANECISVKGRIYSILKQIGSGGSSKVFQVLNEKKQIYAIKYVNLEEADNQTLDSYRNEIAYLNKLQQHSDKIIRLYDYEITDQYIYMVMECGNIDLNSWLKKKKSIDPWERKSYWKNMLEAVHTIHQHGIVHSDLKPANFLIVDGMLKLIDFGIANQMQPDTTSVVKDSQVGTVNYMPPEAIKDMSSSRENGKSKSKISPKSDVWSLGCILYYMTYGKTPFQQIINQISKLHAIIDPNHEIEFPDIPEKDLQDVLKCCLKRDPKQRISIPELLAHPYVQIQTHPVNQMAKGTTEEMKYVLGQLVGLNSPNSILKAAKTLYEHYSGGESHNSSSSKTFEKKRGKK
UniProt P51553, sequence (P51553 whole entry): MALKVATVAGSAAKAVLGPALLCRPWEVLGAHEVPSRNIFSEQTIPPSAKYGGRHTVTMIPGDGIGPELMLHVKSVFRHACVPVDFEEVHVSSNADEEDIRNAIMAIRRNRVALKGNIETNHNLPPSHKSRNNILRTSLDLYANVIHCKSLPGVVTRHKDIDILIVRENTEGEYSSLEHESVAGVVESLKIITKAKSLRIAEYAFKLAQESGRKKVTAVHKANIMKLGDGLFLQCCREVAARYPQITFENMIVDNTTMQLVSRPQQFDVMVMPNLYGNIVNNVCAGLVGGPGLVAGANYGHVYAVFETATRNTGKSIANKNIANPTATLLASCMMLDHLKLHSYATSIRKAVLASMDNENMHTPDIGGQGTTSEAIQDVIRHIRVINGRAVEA
UniProt P10599, sequence (P10599 whole entry, looked up): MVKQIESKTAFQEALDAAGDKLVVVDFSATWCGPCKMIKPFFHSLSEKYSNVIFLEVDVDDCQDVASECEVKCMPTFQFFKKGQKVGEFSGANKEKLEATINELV
In the case of FBL C268 (UniProt P22087), the “log2 ratio of iodoacetamide-alkyne labeling” value (“log2 ratio” for short) is reported as 0.27. In the case of EPRS C92 (UniProt P07814), the “log2 ratio” value is reported as 0.571. OAT C253 (UniProt P04181) was tested, and the “log2 ratio” value was 0.0787. For TTK C322 (UniProt P33981), the “log2 ratio” value was 1.29 (active). For MAP1B C1814 (UniProt P46821), the “log2 ratio” value was 0.438. For FH C333 (UniProt P07954), the “log2 ratio” value was 0.338. In the case of GALK1 C170 (UniProt P51570), the “log2 ratio” value is reported as 0.0992. CAPN2 C301 (UniProt P17655) was tested, and the “log2 ratio” value was 2.17 (active). With ADD1 C68 (UniProt P35611) the “log2 ratio” value was 0.368. ANXA7 C327 (UniProt P20073) was tested, and the “log2 ratio” value was 0.191. For UniProt O95071_C739, the “log2 ratio” value was 0.0375. In the case of MTHFD2 C145 (UniProt P13995), the “log2 ratio” value is reported as 0.057. In the case of IDH3G C81 (UniProt P51553), the “log2 ratio” value is reported as 0.412. ADD1 C253 (UniProt P35611) was tested, and the “log2 ratio” value was 0.101. HNRNPF C290 (UniProt P52597) was tested, and the “log2 ratio” value was 0.0362. For PDHB C306 (UniProt P11177), the “log2 ratio” value was -0.122. UniProt P17812_C218 was tested, and the “log2 ratio” value was -0.193. In the case of TXN C35 (UniProt P10599), the “log2 ratio” value is reported as 1.14 (active). With FASN C1186 (UniProt P49327) the “log2 ratio” value was -0.0549. In the case of RANBP2 C581 (UniProt P49792), the “log2 ratio” value is reported as 0.41. COIL C126 (UniProt P38432) was tested, and the “log2 ratio” value was 0.729. In the case of RCC1 C93 (UniProt P18754), the “log2 ratio” value is reported as 0.14. APC C1387 (UniProt P25054) was tested, and the “log2 ratio” value was 0.256. In the case of U2AF1L5 C67 (UniProt P0DN76), the “log2 ratio” value is reported as 0.366. ATIC C363 (UniProt P31939) was tested, and the “log2 ratio” value was 0.3. With OAT C306 (UniProt P04181) the “log2 ratio” value was 0.00204. For RPL4 C208 (UniProt P36578), the “log2 ratio” value was 0.273. For CCT4 C252 (UniProt P50991), the “log2 ratio” value was -0.0169. HNRNPA3 C85 (UniProt P51991) was tested, and the “log2 ratio” value was 0.23. GART C466 (UniProt P22102) was tested, and the “log2 ratio” value was 0.199. UniProt P10155_C71 was tested, and the “log2 ratio” value was 0.136. For MBD4 C268 (UniProt O95243), the “log2 ratio” value was 1.12 (active). In the case of RRM1 C352 (UniProt P23921), the “log2 ratio” value is reported as 0.357. SMC2 C585 (UniProt O95347) was tested, and the “log2 ratio” value was 0.258. In the case of ANXA7 C363 (UniProt P20073), the “log2 ratio” value is reported as 0.0125. MYH9 C1379 (UniProt P35579) was tested, and the “log2 ratio” value was 0.164. For PML C338 (UniProt P29590), the “log2 ratio” value was 0.413.
